Each structure is given as a SMILES string. Where two headings read alike, the source gives them in different places.

Consider seven molecules from PMC5540273 (PLoS ONE, 2017).

Among the test systems are ROCK1; ROCK2; ROS1; S6K1; SBK1; SGK2; SGK3; SGK.
Holding throughout (conditions): n = 1
Experiment [1] deals with RPS6KA4(Kin.Dom.1-N-terminal).
In experiment [2] the test system is RPS6KA4(Kin.Dom.2-C-terminal).
Experiment [3] deals with RPS6KA5(Kin.Dom.1-N-terminal).
Experiment [4] relates to RPS6KA5(Kin.Dom.2-C-terminal).
In experiment [5] the test system is T1, RSK1(Kin.Dom.1-N-terminal).
T1 construct: gene RPS6KA1

For experiment [6], the system named is T2, RSK1(Kin.Dom.2-C-terminal).
T2 construct: gene RPS6KA1

The subject of experiment [7] is T3, RSK2(Kin.Dom.1-N-terminal).
T3 construct: gene RPS6KA3

Experiment [8] concerns T4, RSK2(Kin.Dom.2-C-terminal).
T4 construct: gene RPS6KA3

For experiment [9], the system named is T5, RSK3(Kin.Dom.1-N-terminal).
T5 construct: gene RPS6KA2

Experiment [10] has as its system T6, RSK3(Kin.Dom.2-C-terminal).
T6 construct: gene RPS6KA2

Experiment [11] has as its system T7, RSK4(Kin.Dom.1-N-terminal).
T7 construct: gene RPS6KA6

In experiment [12] the test system is T8, RSK4(Kin.Dom.2-C-terminal).
T8 construct: gene RPS6KA6

[13] abbreviates: concentration: 1 μM, replicates: in singlicate.
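Also: KINOMEscan kinase panel screen.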

As for `Cc1ccc(NC(=O)Nc2cccc(C(F)(F)F)c2)cc1` [GSK955403], the “%Inh” value is 0% with ROCK1 (1 µM); 0% in the experiment with ROCK2 (1 µM); 0% in the experiment on ROS1 (1 µM); 0% in experiment [1] (1 µM); 1% in experiment [2] (1 µM); 3% in [3] (1 µM). Further, the “%Inh” value turned out to be 6% in experiment [4] (1 µM); 1% in [5] (1 µM); 6% in experiment [6] (1 µM); 0% in experiment [7] (1 µM); 0% in [8] (1 µM); 7% in [9] (1 µM). In addition, the “%Inh” value in experiment [10] (1 µM) came out at 27%; in experiment [11] (1 µM), 0%; in experiment [12] (1 µM), 23%; with S6K1 (1 µM), 2%; with SBK1 (1 µM), 0%; in the experiment with SGK2 (1 µM), 7%. The results for the “%Inh” value in the experiment with SGK3 (1 µM) and with SGK (1 µM) were 0% and 22%, respectively.
For `COc1ccc(Nc2nccc(-c3cccc(NC(=O)c4cc5cc(F)ccc5[nH]4)c3)n2)cc1` [GSK1229782], the “%Inh” value was 48% in the experiment on ROCK1 (setting [13]); 35% in the experiment on ROCK2 (setting [13]); 34% with ROS1 (setting [13]); 21% in experiment [1] (setting [13]); 0% in experiment [2] (setting [13]); 6% in experiment [3] (setting [13]). Besides, the “%Inh” value in experiment [4] (setting [13]) is reported as 14%; in experiment [5] (setting [13]) it was 13%; in experiment [6] (setting [13]) it was 5%; in [7] (setting [13]), 21%; in experiment [8] (setting [13]) it was 0%; in experiment [9] (setting [13]), 1%. The “%Inh” value in [10] (setting [13]) is 0%; in experiment [11] (setting [13]), 0%; in experiment [12] (setting [13]) it was 24%; in the experiment on S6K1 (setting [13]), 16%; with SBK1 (setting [13]) it was 18%; in the experiment with SGK2 (setting [13]) it was 0%. The results for the “%Inh” value in the experiment with SGK3 (setting [13]) and in the experiment on SGK (setting [13]) were 0% and 6%, respectively.
As to `COC(=O)c1c(-c2ccccc2)c2cc(OC)ccc2c(=O)n1Cc1ccccc1`, the “%Inh” value was determined as 0% with ROCK1 (setting [13]); 0% in the experiment on ROCK2 (setting [13]); 0% with ROS1 (setting [13]); 0% in experiment [1] (setting [13]); 4% in [2] (setting [13]); 15% in experiment [3] (setting [13]). Further, the “%Inh” value in [4] (setting [13]) is on record as 0%; in experiment [5] (setting [13]), 11%; in experiment [6] (setting [13]), 18%; in [7] (setting [13]), 0%; in experiment [8] (setting [13]), 41%; in experiment [9] (setting [13]), 8%. The “%Inh” value was 21% in [10] (setting [13]); 0% in [11] (setting [13]); 27% in [12] (setting [13]); 8% in the experiment with S6K1 (setting [13]); 2% in the experiment on SBK1 (setting [13]); 0% with SGK2 (setting [13]). Besides, the entries for the “%Inh” value with SGK3 (setting [13]) and with SGK (setting [13]) were 16% and 0%, respectively.
As to `NC(=O)c1nnc2ccccc2c1N`, the “%Inh” value with ROCK1 (setting [13]) came to 0%; in the experiment on ROCK2 (setting [13]), 7%; with ROS1 (setting [13]), 0%; in [1] (setting [13]) it was 21%; in experiment [2] (setting [13]), 30%; in experiment [3] (setting [13]), 6%. The “%Inh” value in [4] (setting [13]) is on record as 21%; in [5] (setting [13]), 31%; in [6] (setting [13]) it was 0%; in experiment [7] (setting [13]) it was 33%; in experiment [8] (setting [13]), 13%; in experiment [9] (setting [13]) it was 19%. Moreover, the “%Inh” value in experiment [10] (setting [13]) is on record as 0%; in experiment [11] (setting [13]) it was 33%; in experiment [12] (setting [13]), 44%; in the experiment on S6K1 (setting [13]) it was 14%; in the experiment with SBK1 (setting [13]), 1%; in the experiment on SGK2 (setting [13]) it was 13%. The “%Inh” value is on record as 44% in the experiment with SGK3 (setting [13]) and 0% in the experiment on SGK (setting [13]).
For the molecule `Cc1ccc(NC(=O)Nc2cc(C(C)(C)C)nn2-c2ccccc2)cc1` [GSK1014915], the “%Inh” value in the experiment on ROCK1 (setting [13]) is 15%; in the experiment with ROCK2 (setting [13]), 0%; in the experiment on ROS1 (setting [13]), 9%; in experiment [1] (setting [13]), 9%; in experiment [2] (setting [13]) it was 0%; in experiment [3] (setting [13]), 25%. The “%Inh” value was determined as 38% in experiment [4] (setting [13]); 16% in experiment [5] (setting [13]); 1% in experiment [6] (setting [13]); 19% in experiment [7] (setting [13]); 0% in [8] (setting [13]); 18% in experiment [9] (setting [13]). Also, the “%Inh” value in experiment [10] (setting [13]) turned out to be 11%; in experiment [11] (setting [13]) it was 0%; in experiment [12] (setting [13]), 44%; in the experiment with S6K1 (setting [13]) it was 10%; with SBK1 (setting [13]) it was 7%; with SGK2 (setting [13]), 8%. Further, the “%Inh” value in the experiment with SGK3 (setting [13]) and in the experiment with SGK (setting [13]) was 0% in each case.
Consider `COc1cccc(NC(=O)NC2CCN(c3ccnc(Nc4ccc(F)cc4)n3)C2)c1` (centres unmarked) [GSK1379721], for which the “%Inh” value in the experiment on ROCK1 (setting [13]) was determined as 0%; in the experiment on ROCK2 (setting [13]), 5%; in the experiment with ROS1 (setting [13]), 0%; in experiment [1] (setting [13]) it was 0%; in experiment [2] (setting [13]) it was 0%; in [3] (setting [13]), 0%. In addition, the “%Inh” value in experiment [4] (setting [13]) is on record as 12%; in experiment [5] (setting [13]) it was 15%; in [6] (setting [13]), 25%; in [7] (setting [13]), 4%; in experiment [8] (setting [13]), 30%; in experiment [9] (setting [13]), 5%. In addition, the “%Inh” value in experiment [10] (setting [13]) turned out to be 2%; in experiment [11] (setting [13]) it was 0%; in experiment [12] (setting [13]), 0%; with S6K1 (setting [13]), 0%; with SBK1 (setting [13]), 2%; in the experiment on SGK2 (setting [13]) it was 0%. The figures for the “%Inh” value in the experiment on SGK3 (setting [13]) and in the experiment with SGK (setting [13]) were 0% and 5%, respectively.
As for `COc1cc(Nc2nccc(N3CCC(NC(=O)Nc4cc(C)ccc4C)C3)n2)cc(OC)c1OC` (centres unmarked) [GSK1379762], the “%Inh” value with ROCK1 (setting [13]) is listed as 12%; with ROCK2 (setting [13]), 2%; with ROS1 (setting [13]), 42%; in [1] (setting [13]) it was 8%; in [2] (setting [13]), 0%; in experiment [3] (setting [13]) it was 22%. Moreover, the “%Inh” value is listed as 2% in experiment [4] (setting [13]); 2% in experiment [5] (setting [13]); 0% in experiment [6] (setting [13]); 0% in experiment [7] (setting [13]); 2% in experiment [8] (setting [13]); 9% in experiment [9] (setting [13]). The “%Inh” value in experiment [10] (setting [13]) is reported as 0%; in experiment [11] (setting [13]), 0%; in experiment [12] (setting [13]), 14%; in the experiment on S6K1 (setting [13]), 3%; in the experiment with SBK1 (setting [13]), 6%; in the experiment with SGK2 (setting [13]), 12%. The “%Inh” value in the experiment on SGK3 (setting [13]) and with SGK (setting [13]) was 0% in each case.
